Calls of active or inactive are those of the source.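 Rule for the calls, unless noted: active = fluorescence slope higher than the sample average by over 3 SD (cut at about -0.22 in these data, passing the limit was not always enough); inactive = the rest.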
Key:
[1] = inhibitors of TNFa-induced NFkB p65 translocation, primary screen, imaging, HUVEC, MLSMR starter and 10KST1 sets (AID 438;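 active = inhibition above 20% together with a positive visual image hit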;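 note: compound added about 3h40 before a 20 min TNFalpha stimulation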;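 for inhibition: signal is the nuclear over cytoplasmic p65 intensity ratio per well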); conditions: HUVEC TNFa-induced p65 nuclear translocation; cell count: measured here: nuclei count (cytotoxicity indicator), at 2.08 µM; inhibition: at 2 µM, stronger effect = higher value, 0% TNFa-plus-vehicle, 100% no-TNFa wells
[2] = inhibitors of mutant huntingtin aggregation, primary screen, imaging, exon1htt(103Q)mCFP cells, high-content imaging (AID 483;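 active = visual image review flags a hit and inhibition of aggregation exceeds 20%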;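 note: compound exposure lasted 3 days before fixation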;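 for nuclei count: percent of the per-plate median nuclei count of sample wells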); conditions: exon1htt(103Q)mCFP cell line, aggregate imaging, at 2 µM; inhibition of aggregation: stronger effect = higher value; nuclei count: measured here: cell count, toxicity
[3] = inhibitors of E-selectin induction by TNFa, primary screen, imaging, HUVEC, immunofluorescence, MLSMR starter and 10KST1 sets (AID 487;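 active = visually confirmed hit in the image check and inhibition above 20%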;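 for inhibition: signal is fraction of cell area covered by stained E-selectin grains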;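 for nuclei count: 100% = median nuclei count of all wells on the same plate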); conditions: HUVEC TNFalpha-induced E-selectin immunofluorescence imaging, at 2 µM; inhibition: stronger effect = higher value; nuclei count: measured here: cell number, toxicity
[4] = biological target: Voltage-gated potassium channel subunit beta-2 (Rattus norvegicus) (UniProt P62483); experiment: KvBeta enzyme negative modulators, primary screen, biochemical, NADPH fluorescence (AID 622); conditions: recombinant KvBeta, 4-cyanobenzaldehyde reduction, at 10 µM, stronger effect = higher value;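 note: slope of raw intensity against log time taken from 70 to 1610 s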
Voltage-gated potassium channel subunit beta-2 (Rattus norvegicus), sequence (P62483 whole entry, looked up): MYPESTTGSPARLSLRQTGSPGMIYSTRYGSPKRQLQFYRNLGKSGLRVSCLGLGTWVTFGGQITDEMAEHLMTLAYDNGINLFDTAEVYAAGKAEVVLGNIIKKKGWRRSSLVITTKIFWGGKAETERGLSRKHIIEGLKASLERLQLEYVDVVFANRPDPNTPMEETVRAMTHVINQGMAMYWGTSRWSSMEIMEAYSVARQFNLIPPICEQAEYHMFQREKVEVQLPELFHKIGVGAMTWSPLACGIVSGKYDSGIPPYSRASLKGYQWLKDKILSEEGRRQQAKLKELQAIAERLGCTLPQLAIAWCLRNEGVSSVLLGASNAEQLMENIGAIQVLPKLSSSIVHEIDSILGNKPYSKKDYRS

[5] = biological target: Voltage-gated potassium channel subunit beta-2 (Rattus norvegicus) (UniProt P62483); experiment: KvBeta positive modulators, primary screen, biochemical, NADPH fluorescence (AID 623;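 active = NADPH fluorescence slope more negative than the mean of all samples by about 3 SD, 99.7% confidence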;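 note: fluorescence intensity change per second fitted from 20 to 320 s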); conditions: Recombinant KvBeta, NADPH fluorescence decrease slope, 10 min; at 10 µM; stronger effect = lower value
[6] = biological target: Alpha-2C adrenergic receptor (Homo sapiens) (UniProt P18825); experiment: modulators of alpha2C/GIRK thallium flux, primary screen, cell-based, HEK293 alpha2C/GIRK1/2 (AID 624;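 active = fluorescence slope after compound addition differing from the mean of all screened samples at 99.7% confidence, in either direction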;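 note: slope of fluorescence ratio to pre-addition baseline per second over 15 to 24 s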); conditions: thallium flux BTC fluorescence, at 10 µM, actives lie on both sides
Alpha-2C adrenergic receptor (Homo sapiens), sequence (P18825 whole entry, looked up): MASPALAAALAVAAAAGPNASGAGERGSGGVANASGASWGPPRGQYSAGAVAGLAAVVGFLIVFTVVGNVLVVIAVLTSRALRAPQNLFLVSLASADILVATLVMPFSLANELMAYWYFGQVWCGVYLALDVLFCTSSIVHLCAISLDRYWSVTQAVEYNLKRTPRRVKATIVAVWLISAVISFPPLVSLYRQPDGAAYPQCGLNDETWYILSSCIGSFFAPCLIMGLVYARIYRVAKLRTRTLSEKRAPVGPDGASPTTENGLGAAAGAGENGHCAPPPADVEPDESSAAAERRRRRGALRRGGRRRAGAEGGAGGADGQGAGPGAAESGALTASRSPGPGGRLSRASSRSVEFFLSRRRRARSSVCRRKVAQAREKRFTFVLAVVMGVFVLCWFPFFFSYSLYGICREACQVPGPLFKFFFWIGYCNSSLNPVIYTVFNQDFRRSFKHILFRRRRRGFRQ

[7] = inhibitors of Sendai virus-induced IRF3 signaling, primary screen, TLR/RLR signaling modifier project, cell-based, Sendai virus stimulus, luciferase, 10K MLSCN set (AID 602276;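 active = inhibition at or above 50% at 10 µM; inactive = inhibition below 50%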;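 note: firefly luciferase from ISG56 promoter only with Renilla not read in this screen; 0% = Sendai virus plus DMSO and 100% = medium plus DMSO without virus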); conditions: HEK293 RL24 IRF3 luciferase reporter, at 10 µM, stronger effect = higher value
[8] = inhibitors of poly I:C-induced TLR3 signaling, primary screen, cell-based, poly I:C stimulus, luciferase, 10K MLSCN set (AID 602277;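 active = inhibition of the reporter signal at or above 50%; inactive = inhibition below 50%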); conditions: HEK293-TLR3 RL24 IRF3 luciferase reporter, at 10 µM, stronger effect = higher value

SMILES	cell count [1]	inhibition [1]	inhibition of aggregation [2]	nuclei count [2] [%]	inhibition [3]	nuclei count [3] [%]	fluorescence slope [4]	NADPH fluorescence slope [5]	slope [6]	inhibition [7]	inhibition [8]
CCOc1cc2[nH]c(=S)n(CC3CCCO3)c(=O)c2cc1OCC (stereo not drawn)	317	-0.5% (inactive)	1% (inactive)	104	-51.1% (inactive)	115	-0.491 (inactive)	4e-05 (inactive)	0.00618 (inactive)	-8.82% (inactive)	15.8% (inactive)
CC1CCc2c(sc3c2C2=NS(=O)(=O)CCN2C=N3)C1 (stereo not drawn)	188	2.9% (inactive)	2.7% (inactive)	87.1	-5.5% (inactive)	108	-0.582 (inactive)	-6.8e-05 (inactive)	0.00732 (inactive)	11.9% (inactive)	33.3% (inactive)
Cc1cccc(NC(=O)c2oc3c(c2C)C(=O)CC(C)(C)C3)n1	256	-4% (inactive)	-4.5% (inactive)	90.8	-63.6% (inactive)	93.5	-0.403 (inactive)	-7.1e-05 (inactive)	0.00548 (inactive)	-18% (inactive)	-30.8% (inactive)
NS(=O)(=O)c1ccc(CCNC(=O)CCC2COc3ccccc3O2)cc1 (stereo not drawn)	535	-8.3% (inactive)	-5.3% (inactive)	98.4	-20.9% (inactive)	90.3	-0.564 (inactive)	3.4e-06 (inactive)	0.00562 (inactive)	15.7% (inactive)	18.3% (inactive)
COC(=O)c1ccc(COc2ccc(C3C4=C(CCCC4=O)Nc4onc(C)c43)cc2)cc1 (stereo not drawn)	303	-4.7% (inactive)	-8.3% (inactive)	112	-68.7% (inactive)	118	-0.479 (inactive)	-1.7e-05 (inactive)	0.00693 (inactive)	-12.9% (inactive)	-23% (inactive)
O=C(c1cccnc1NCc1ccccc1)N1CCOCC1	616	-26.5% (inactive)	5.4% (inactive)	114	-53.4% (inactive)	116	-0.613 (inactive)	2e-05 (inactive)	0.00541 (inactive)	-13.7% (inactive)	-5.42% (inactive)
Cc1cc(=O)oc2ccc(OCC(=O)N(Cc3ccc(F)cc3)Cc3ccco3)cc12	751	2.2% (inactive)	-0.1% (inactive)	95.6	-150% (inactive)	107	-0.493 (inactive)	2.4e-05 (inactive)	0.00494 (inactive)	-10.8% (inactive)	-19% (inactive)
COc1ccc(C)cc1S(=O)(=O)N(C)CC(=O)Nc1ccc2c(c1)OCCO2	489	-8.1% (inactive)	7.6% (inactive)	92.1	22.5% (inactive)	110	-0.427 (inactive)	3.4e-05 (inactive)	0.00534 (inactive)	-4.31% (inactive)	-10.2% (inactive)
O=C(C(Cc1ccccc1)n1cccc1)N1CCCCCC1 (stereo not drawn)	690	-1.6% (inactive)	8.2% (inactive)	104	-42.3% (inactive)	115	-0.517 (inactive)	-1.7e-05 (inactive)	0.00572 (inactive)	3.28% (inactive)	25.3% (inactive)
O=S(=O)(NCc1ccccn1)c1ccc2c(c1)OCCO2	673	11.1% (inactive)	-27.1% (inactive)	99.3	-3.6% (inactive)	102	-0.354 (inactive)	-8e-05 (inactive)	0.00513 (inactive)	3.8% (inactive)	5.59% (inactive)
COc1ccccc1N1CCN(C/C(O)=C(\C#N)c2nc(-c3ccccc3)cs2)CC1	475	-3.4% (inactive)	-1.4% (inactive)	114	-33.4% (inactive)	119	-0.56 (inactive)	4.6e-05 (inactive)	0.00548 (inactive)	-9.12% (inactive)	-1.83% (inactive)
O=C1NCC(COCc2ccccc2)O1 (stereo not drawn)	432	-3% (inactive)	21% (inactive)	87.4	25.1% (inactive)	102	-0.496 (inactive)	-5.3e-05 (inactive)	0.00525 (inactive)	8.89% (inactive)	21% (inactive)
COc1nc(Oc2ccc(=O)n(C)n2)nc(N(C)C)n1	420	1% (inactive)	-5.2% (inactive)	116	-52.1% (inactive)	110	-0.357 (inactive)	-1.9e-05 (inactive)	0.00579 (inactive)	6.15% (inactive)	12% (inactive)
COc1ccc(NC(=O)C2CCCCN2S(=O)(=O)c2ccc(F)cc2)cc1 (stereo not drawn)	630	3.7% (inactive)	27.3% (inactive)	76.6	-67.7% (inactive)	105	-0.584 (inactive)	-2.4e-05 (inactive)	0.00664 (inactive)	15.6% (inactive)	42.2% (inactive)
Cc1cnc(NC(=O)CSc2nc3ccccc3c(=O)[nH]2)s1	281	8.9% (inactive)	-0.5% (inactive)	99.4	65% (active)	98.4	-0.427 (inactive)	5.1e-05 (inactive)	0.00477 (inactive)	2.98% (inactive)	-0.232% (inactive)
CCCN(CCC)CCNS(=O)(=O)c1ccc2c(c1)oc(=O)n2C	346	-13.8% (inactive)	-2.5% (inactive)	77.3	-106% (inactive)	119	-0.427 (inactive)	-3.3e-05 (inactive)	0.00461 (inactive)	9.38% (inactive)	10.9% (inactive)
CN(Cc1cccs1)CC(O)COCc1ccco1 (stereo not drawn)	407	6% (inactive)	-40.7% (inactive)	116	-28.9% (inactive)	113	-0.591 (inactive)	-4.7e-05 (inactive)	0.00778 (inactive)	11.5% (inactive)	23.9% (inactive)
CCOC(=O)N1CCN(C(=O)COc2cc(=O)n(C)c3ccccc23)CC1	341	1.7% (inactive)	-0.1% (inactive)	94.2	1.7% (inactive)	118	-0.565 (inactive)	4.1e-05 (inactive)	0.00524 (inactive)	-5.65% (inactive)	-23.1% (inactive)
Cc1cc(=O)oc(C)c1C(=O)O	560	-13.1% (inactive)	20.6% (inactive)	88.5	-3.9% (inactive)	114	-0.451 (inactive)	-0.000139 (inactive)	0.00558 (inactive)	9.47% (inactive)	25.5% (inactive)
CC(C)(C)NC(=O)COC(=O)c1ccc(O)cc1	714	-6.7% (inactive)	-18.1% (inactive)	98.1	10% (inactive)	101	-0.625 (inactive)	7.6e-06 (inactive)	0.00738 (inactive)	-6.22% (inactive)	-8.12% (inactive)
CCOC(=O)CCNC(=O)Nc1ccc2nc(C)n(Cc3ccccc3Cl)c(=O)c2c1	623	1.4% (inactive)	-9.2% (inactive)	89.5	-33.8% (inactive)	104	-0.366 (inactive)	1.6e-05 (inactive)	0.00472 (inactive)	1.46% (inactive)	-9.46% (inactive)
Cc1cc(C)c2nc(C(F)(F)F)nc(NCCCN3CCCC3=O)c2c1	277	5% (inactive)	21.4% (inactive)	80.7	-230% (inactive)	97.5	-0.484 (inactive)	-2.3e-05 (inactive)	0.00428 (inactive)	16.5% (inactive)	18.3% (inactive)
O=C1c2ccccc2C(Nc2ccc3c(c2)OCO3)N1Cc1ccc2c(c1)OCO2 (stereo not drawn)	529	-8.5% (inactive)	-8.3% (inactive)	63.8	-0.3% (inactive)	107	-0.398 (inactive)	-2.6e-05 (inactive)	0.00394 (inactive)	-3.95% (inactive)	27.2% (inactive)
CCC(=O)N1CCN(CCN=CC2=C(O)CC(C)(C)CC2=O)CC1	476	4% (inactive)	1.1% (inactive)	105	5.8% (inactive)	111	-0.518 (inactive)	-2.4e-05 (inactive)	0.00473 (inactive)	8.29% (inactive)	11.4% (inactive)
CCOc1ccc(CCN2C(=O)C3C4C=CC(C4)C3C2=O)cc1OCC (stereo not drawn)	626	2.9% (inactive)	-33.6% (inactive)	134	-51.4% (inactive)	112	-0.551 (inactive)	-1.1e-05 (inactive)	0.00791 (inactive)	16.8% (inactive)	36.6% (inactive)
CCOc1cc(NC(=O)c2ccccn2)c(OCC)cc1NC(=O)CC(C)C	609	-11.5% (inactive)	-0.3% (inactive)	115	-76.1% (inactive)	119	-0.615 (inactive)	4.7e-06 (inactive)	0.00499 (inactive)	-9.2% (inactive)	-24.5% (inactive)
CCOC(=O)CSc1nn(C)c(=S)s1	723	0.6% (inactive)	-4.4% (inactive)	108	-19.1% (inactive)	104	-0.573 (inactive)	-1.7e-05 (inactive)	0.00733 (inactive)	3.99% (inactive)	21.1% (inactive)
O=C(OCc1nnc(-c2ccccc2)o1)c1ccc2ccccc2n1	457	-3.1% (inactive)	-11.6% (inactive)	95.8	-165% (inactive)	106	-0.565 (inactive)	7e-05 (inactive)	0.00433 (inactive)	-29.8% (inactive)	-34.4% (inactive)
